Source: PubChem BioAssay AID2501 (Southern Research Specialized Biocontainment Screening …, 2010)
The campaign covered roughly 2,200 compounds. About 1,200 (55%) were called active. The set was probably picked from earlier hits. The list shows a part of the results. A number with no mark means an inactive call. Cut-off not given; nearly all actives show IC50 up to about 92 µM.

Assay: counter assay for TAg ATPase ADP read-out – biochemical, ADP-Hunter, fluorescence, counter-screen (AID 2501);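 further: purified T antigen ATPase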;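 on inhibition: 0% = enzyme with vehicle and 100% = reference inhibitor wells; higher means more inhibition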
Conditions: series mostly up to 100 µM

| Compound | IC50 | inhibition |
| --- | --- | --- |
| O=C(NO)c1ccc(C(=O)N(C2CCCCC2)C2CCCCC2)cc1 | inactive |  |
| O/N=C(\c1ccc2c(c1)OCCO2)C1CCCCC1 | inactive |  |
| CC(OC(=O)c1ccccc1C(=O)N(C)c1ccccc1)C(=O)Nc1ccc(C(N)=O)cc1 (centres undefined) | inactive |  |
| COc1cc(/C=N\NC(=O)c2ccc(Cn3nc([N+](=O)[O-])c(Cl)c3C)o2)ccc1O | 6.71 µM (active) |  |
| C(=N\Nc1nc2ccccc2[nH]1)/c1cccs1 | 7.86 µM (active) |  |
| O=C(COc1cccc2cccnc12)N/N=C/c1ccc(O)cc1 | 73.5 µM (active) |  |
| CCc1cc(C(=O)N/N=C/c2ccc(O)cc2)c2ccccc2n1 | 2.69 µM (active) |  |
| COc1cc(/C=N/NC(=O)CNC(=O)c2ccco2)ccc1O | 2.71 µM (active) |  |
| CN(C)c1ccc(N2C(=O)CC(Nc3ccc(N4CCOCC4)cc3)C2=O)cc1 (centres undefined) | 4 µM (active) |  |
| CN1CCc2cccc3c2[C@H]1Cc1ccc(O)c(O)c1-3 | inactive |  |
| N#CCSc1nc(-c2ccccc2)nc2ccccc12 | inactive |  |
| NS(=O)(=O)c1ccc(NC(=O)COC(=O)c2ccc(Cl)nc2)cc1 | inactive |  |
| Cc1ccc2c(c1)C1C=CCC1C(C(=O)O)N2 (centres undefined) | inactive |  |
| CCOC(=O)N1CCC(NC(=O)c2cnn3c2NC(c2ccco2)CC3C(F)(F)F)CC1 (centres undefined) | inactive |  |
| Cc1ccc(NC(=O)CN2C(=O)N/C(=C/c3cc(C)n(-c4ccc(C(=O)O)cc4)c3C)C2=O)cc1 | inactive |  |
| O=C1NN(c2cccc(Br)c2)C(=O)/C1=C\c1ccc(O)cc1 | 11.6 µM (active) |  |
| CC(=O)Nc1ccccc1O | 2.63 µM (active) |  |
| Cc1cc(O)ccc1N/C=C1\CCCC1=O | 10.2 µM (active) |  |
| CCNC(=O)COC(=O)/C=C/c1cccc(F)c1 | inactive |  |
| CC(C)(C)NC(=O)NC(=O)CN1CCN(c2ccc(O)cc2)CC1 | 4.89 µM (active) |  |
| COc1ccc(N2CSC3=C(C#N)C(c4cccs4)CC(=O)N3C2)cc1 (centres undefined) | 7.88 µM (active) |  |
| COc1cccc2sc(Nc3nnc(-c4cccs4)o3)nc12 | inactive |  |

| Compound | IC50 | inhibition |
| --- | --- | --- |
| Cc1ccc(NC(=O)COc2ccc(C3SCCS3)cc2)cc1 | inactive |  |
| Oc1ccc(Nc2nc(N3CCCC3)c3ccccc3n2)cc1 | 4.06 µM (active) |  |
| CSc1nc(Cl)cc(Nc2ccc(O)cc2)n1 | 11.3 µM (active) |  |
| CC(=O)N1CCN(c2ccc(NCc3cccc4ccccc34)cc2)CC1 | 4.52 µM (active) |  |
| CNc1ccc(/C=C(\C#N)C(=O)Nc2ccccn2)cc1[N+](=O)[O-] | inactive |  |
| O=C(O)c1ccc(-n2c(-c3cc(-c4ccco4)[nH]n3)n[nH]c2=S)cc1 | inactive |  |
| Cn1cccc1/C=N/N1CCN(Cc2ccccc2)CC1 | 21 µM (active) |  |
| COCc1cc(=O)n2[nH]c(-c3ccsc3-n3c(C)ccc3C)cc2n1 | inactive |  |
| COc1ccc(NC(=O)c2c(Cl)cnn2C)c(C)c1 | inactive |  |
| CN1CCN(CC(=O)Nc2c(C#N)cnn2-c2ccccc2)CC1 | inactive |  |
| Oc1ccc(C2=Nn3c(nnc3-c3ccco3)SC2)cc1O | 4.93 µM (active) |  |
| Nc1ccc(-c2sc(N)nc2-c2ccccc2)cc1 | 8.36 µM (active) |  |
| CCOc1ccc(OCCC(=O)OCC(=O)N2CCN(S(=O)(=O)c3ccc(C)cc3)CC2)cc1 | 10.1 µM (active) |  |
| CN(Cc1ccno1)Cc1cn(C)nc1-c1ccc(Oc2ccccc2)cc1 | inactive |  |
| CCCC(=O)O[C@]1(C(=O)CO)CC[C@H]2[C@@H]3CCC4=CC(=O)CC[C@]4(C)[C@H]3[C@@H](O)C[C@@]21C | inactive |  |
| COCc1ccc(C(=O)N2CCCC(CCC(=O)NCc3ccccc3F)C2)o1 (centres undefined) | inactive |  |
| Cc1ccccc1C(=O)Nc1nnc(CC(=O)N/N=C/c2cn(Cc3ccccc3)c3ccccc23)s1 | inactive |  |
| CCN(CC)c1ccc(/C=N/N2CCOCC2)cc1 | 4.08 µM (active) |  |
| CC1(C)CC(=O)C=C(NCCc2ccccc2)C1 | inactive |  |
| COc1cc(/C(C)=N/NC(=O)CSc2nnc(C)s2)ccc1O | 8.44 µM (active) |  |
| O=C(N/N=C/c1ccc(O)cc1)c1csc2ccccc12 | 4.27 µM (active) |  |
| COCCCN(Cc1ccco1)C(=O)Cn1ncc2c(=O)oc3ccc(C)cc3c21 | inactive |  |

| Compound | IC50 | inhibition |
| --- | --- | --- |
| On1ccccc1=S | inactive |  |
| O=C(Nc1ccc2c(c1)C(=O)OC2)c1ccc(C(F)(F)F)cc1 | inactive |  |
| O=C(NCCO)Nc1ccc2nc(-c3ccco3)c(-c3ccco3)nc2c1 | inactive |  |
| COc1ccc2c(c1OC)C(=O)N1c3ccccc3N=C(c3ccc([N+](=O)[O-])cc3)CC21 (centres undefined) | inactive |  |
| O=C(CNS(=O)(=O)c1cccc(Cl)c1)OCc1csc(-c2ccccc2)n1 | inactive |  |
| COc1cccc(-n2cnnn2)c1 | inactive |  |
| Cc1cccn2c(CN(C)CCC3CCCCO3)c(C(=O)N3CCCCC3)nc12 (centres undefined) | inactive |  |
| NS(=O)(=O)c1ccc(N/N=C/c2ccc[nH]2)c([N+](=O)[O-])c1 | 14.6 µM (active) |  |
| O=c1[nH][nH]c(=S)n1C1CCCCC1 |  | 26.7% [at 25 µM] |
| COc1ccccc1CNC(=O)COC(=O)c1c(C)nn(-c2ccccc2)c1Cl | inactive |  |
| Oc1ccc(-c2nc(-c3ccc(O)c(O)c3)cs2)cc1 | 17.4 µM (active) |  |
| COc1cc(/C=N/N=C2/C(=O)Nc3ccccc32)ccc1O | 4.52 µM (active) |  |
| Oc1ccc(/C=N/Nc2nccnc2Cl)cc1 | 3.29 µM (active) |  |
| CC(C)Cn1c(N)c(C(=O)COC(=O)c2cc(-c3ccco3)nc3ccccc23)c(=O)n(C)c1=O | inactive |  |
| Cc1cc(/C=C2\SC(=S)NC2=O)c(C)n1-c1cccc(O)c1 | inactive |  |
| COc1cc(CNc2ccc3c(c2)CCC3)cc(OC)c1O | 11.4 µM (active) |  |
| O=C(Nc1ccc2[nH]c(=O)[nH]c2c1)c1cccc([N+](=O)[O-])c1 | inactive |  |
| O=C(N/N=C/c1ccc(O)cc1O)/C(=C/c1ccccc1)CCO | 11.2 µM (active) |  |
| Nc1cnc(Nc2ccc(Br)cc2)nc1N | 12.1 µM (active) |  |
| Cc1cc(NS(=O)(=O)c2ccc(NC(=O)Nc3ccc4c(c3)OCO4)cc2)no1 | inactive |  |
